This is an account of results in article PMC11062922 (Nature Chemical Biology, 2023).

Structures are written as SMILES. Like-named read-outs stand apart in the source and are kept apart here.

Design in all cases: species or system human, MV4-11 + K-562 + COLO205 + SK-N-BE2 + OVCAR-8
The test system of one test is COX5A. Conditions: read-out: apparent Kd; compound concentrations: 100 nM and 1000 nM (sheet 'Samples'), CATDS: 4.9189359622159999E-2; n = 1.
For the next test, the system named is DCTPP1. As to conditions: read-out: apparent Kd; compound concentrations: 100 nM and 1000 nM (sheet 'Samples'), CATDS: 4.6014352292288702E-2; n = 1.
Another test deals with T1, DJA1.
T1 construct: gene DNAJA1
Conditions: read-out: apparent Kd; compound concentrations: 100 nM and 1000 nM (sheet 'Samples'), CATDS: 4.4193252056285201E-2; n = 1.

Another test has as its system GSK3A. As to conditions: read-out: apparent Kd; compound concentrations: 100 nM and 1000 nM (sheet 'Samples'), CATDS: 0.122036106459496; n = 1.
For a further test, the system named is GSK3B. As to conditions: read-out: apparent Kd; compound concentrations: 100 nM and 1000 nM (sheet 'Samples'), CATDS: 7.9816759037496299E-2; n = 1.
The next test concerns ICK. Conditions: read-out: apparent Kd; compound concentrations: 100 nM and 1000 nM (sheet 'Samples'), CATDS: 5.6669342720563003E-2; n = 1.
The next test deals with IRAK4. As to conditions: read-out: apparent Kd; compound concentrations: 100 nM and 1000 nM (sheet 'Samples'), CATDS: 4.1120656288718103E-2; n = 1.
For the next test, the system named is NQO2. Conditions: read-out: apparent Kd; compound concentrations: 100 nM and 1000 nM (sheet 'Samples'), CATDS: 4.4133222473916003E-2; n = 1.
Another test relates to PDXK. As to conditions: read-out: apparent Kd, compound concentrations: 100 nM and 1000 nM (sheet 'Samples'), n = 1.
For a further test, the system named is PKM. Conditions: read-out: apparent Kd; compound concentrations: 100 nM and 1000 nM (sheet 'Samples'), CATDS: 4.24178727539107E-2; n = 1.
The test system of the next test is PRKCA. Conditions: read-out: apparent Kd; compound concentrations: 100 nM and 1000 nM (sheet 'Samples'), CATDS: 0.16671093509257301; n = 1.
A further test concerns PRKCB. Conditions: read-out: apparent Kd; compound concentrations: 100 nM and 1000 nM (sheet 'Samples'), CATDS: 0.103401892254312; n = 1.
For another test, the system named is PRKCD. As to conditions: read-out: apparent Kd; compound concentrations: 100 nM and 1000 nM (sheet 'Samples'), CATDS: 0.14677324190073199; n = 1.
The next test relates to PRKCQ. As to conditions: read-out: apparent Kd; compound concentrations: 100 nM and 1000 nM (sheet 'Samples'), CATDS: 5.3878720766830299E-2; n = 1.
In a further test the test system is RPS6KA3. As to conditions: read-out: apparent Kd, compound concentrations: 100 nM and 1000 nM (sheet 'Samples'), n = 1.
The subject of the next test is RPS6KA6. Conditions: read-out: apparent Kd; compound concentrations: 100 nM and 1000 nM (sheet 'Samples'), CATDS: 0.184421750918566; n = 1.
A further test relates to RPS6KB1. Conditions: read-out: apparent Kd; compound concentrations: 100 nM and 1000 nM (sheet 'Samples'), CATDS: 4.3958496024185799E-2; n = 1.
Another test concerns CSNK1D. As to conditions: read-out: apparent Kd, n = 1.
The subject of the next test is CSNK1E. Conditions: read-out: apparent Kd, n = 1.
In the next test the test system is MAPK14. As to conditions: read-out: apparent Kd, n = 1.
Another test has as its system MAPKAPK2. Conditions: read-out: apparent Kd, n = 1.
Another test concerns MAPK10. As to conditions: read-out: apparent Kd; compound concentrations: 100 nM and 1000 nM (sheet 'Samples'), CATDS: 6.3561216633857096E-2; n = 1.
In the next test the test system is MAPK11. Conditions: read-out: apparent Kd, n = 1.
A further test has as its system MAPK9. As to conditions: read-out: apparent Kd; compound concentrations: 100 nM and 1000 nM (sheet 'Samples'), CATDS: 9.6618855435108605E-2; n = 1.
The subject of the next test is NLK. As to conditions: read-out: apparent Kd; compound concentrations: 100 nM and 1000 nM (sheet 'Samples'), CATDS: 5.8542673875263601E-2; n = 1.
A further test deals with PRKD2. As to conditions: read-out: apparent Kd; compound concentrations: 100 nM and 1000 nM (sheet 'Samples'), CATDS: 5.9855757256393E-2; n = 1.
Another test has as its system PRKD3. As to conditions: read-out: apparent Kd; compound concentrations: 100 nM and 1000 nM (sheet 'Samples'), CATDS: 5.6713144719272697E-2; n = 1.
A further test relates to RIPK2. Conditions: read-out: apparent Kd; compound concentrations: 100 nM and 1000 nM (sheet 'Samples'), CATDS: 7.7128877949965702E-2; n = 1.
The subject of another test is CLK1. Conditions: read-out: apparent Kd; compound concentrations: 100 nM and 1000 nM (sheet 'Samples'), CATDS: 0.21092266840342; n = 1.
For another test, the system named is CLK4. Conditions: read-out: apparent Kd, compound concentrations: 100 nM and 1000 nM (sheet 'Samples'), n = 1.
In another test the test system is DYRK1A. Conditions: read-out: apparent Kd; compound concentrations: 100 nM and 1000 nM (sheet 'Samples'), CATDS: 0.12917753556196801; n = 1.
In a further test the test system is JAK2. Conditions: read-out: apparent Kd; compound concentrations: 100 nM and 1000 nM (sheet 'Samples'), CATDS: 0.15367863363527601; n = 1.
In another test the test system is PTK2. As to conditions: read-out: apparent Kd; compound concentrations: 100 nM and 1000 nM (sheet 'Samples'), CATDS: 0.76143962131213405; n = 1.
The subject of another test is RPS6KA1. Conditions: read-out: apparent Kd; compound concentrations: 100 nM and 1000 nM (sheet 'Samples'), CATDS: 9.5788061874141406E-2; n = 1.
The test system of a further test is MAP2K2. As to conditions: read-out: apparent Kd; compound concentrations:100 nM and 1000 nM (sheet 'Samples'); n = 1.
A further test relates to RAB6A;RAB6B. Conditions: read-out: apparent Kd; compound concentrations:100 nM and 1000 nM (sheet 'Samples'); n = 1.
A further test relates to CSNK2A2. As to conditions: read-out: apparent Kd; compound concentrations: 100 nM and 1000 nM (sheet 'Samples'), CATDS: 0.28231341025767498; n = 1.
Setting [1] is: compound concentrations:100 nM and 1000 nM (sheet 'Samples').

On to `CNCCCn1cc(C2=C(c3cn(C)c4ccccc34)C(=O)NC2=O)c2ccccc21.Cl` [RO0318044-001], for which the potency estimated from few doses with COX5A was 925 nM; in the test on DCTPP1, 1150 nM; in the test on DJA1, 1330 nM; in the test on GSK3A, 114 nM; with GSK3B, 263 nM; with ICK, 610 nM. In addition, the potency estimated from few doses is 1750 nM in the test with IRAK4; 1330 nM in the test with NQO2; 1270 nM in the test with PDXK (CATDS: 4.47093082107951E-2); 1550 nM in the test on PKM; 67.8 nM in the test with PRKCA; 154 nM in the test with PRKCB. The potency estimated from few doses was 83 nM in the test on PRKCD; 703 nM in the test on PRKCQ; 1610 nM in the test on RPS6KA3 (CATDS: 4.20026996356445E-2); 58.2 nM with RPS6KA6; 1350 nM in the test with RPS6KB1.

Regarding `Fc1ccc(-c2ncn(C3CCNCC3)c2-c2ccnc(Oc3ccc(-c4ccccc4)cc3)n2)cc1` [SB-245391], the potency estimated from few doses with CSNK1D (setting [1]) is 486 nM; in the test with CSNK1E (setting [1]), 1840 nM; in the test on MAPK14 (setting [1]), 424 nM; in the test with MAPKAPK2 (setting [1]), 116 nM.

For the molecule `C[C@H](O)CNc1cc(-c2[nH]c3cccnc3c2-c2ccc(F)cc2)ccn1.Cl` [RO3206145-001], the potency estimated from few doses in the test on CSNK1D (compound concentrations: 100 nM and 1000 nM (sheet 'Samples'), CATDS: 0.227277196740168) was 36.6 nM; with CSNK1E (compound concentrations: 100 nM and 1000 nM (sheet 'Samples'), CATDS: 0.13101963616975801), 99 nM; with MAPK10, 1000 nM; with MAPK11 (compound concentrations: 100 nM and 1000 nM (sheet 'Samples'), CATDS: 0.18420027460355101) it was 51.5 nM; with MAPK14 (compound concentrations: 100 nM and 1000 nM (sheet 'Samples'), CATDS: 0.188780888737105) it was 49.4 nM; with MAPK9, 211 nM. The potency estimated from few doses in the test with MAPKAPK2 (compound concentrations: 100 nM and 1000 nM (sheet 'Samples'), CATDS: 0.128658474948743) is 103 nM; in the test on NLK, 1550 nM; in the test with PRKD2 it was 1370 nM; in the test with PRKD3 it was 1880 nM; in the test on RIPK2, 441 nM.

In the case of `CCCNC(=O)c1ccc(Nc2ncc(C(F)(F)F)c(Nc3ccccc3C(C)=O)n2)c(Br)c1` [BI00801818], the potency estimated from few doses in the test on CLK1 is 154 nM; in the test with CLK4 (CATDS: 0.13004922294711499), 524 nM; in the test on DYRK1A it was 534 nM; in the test on JAK2 it was 330 nM; with PTK2, 11.3 nM; in the test on RPS6KA1 it was 1590 nM. Besides, the potency estimated from few doses in the test on RPS6KA3 (CATDS: 9.4623993582158103E-2) was 1690 nM.

With `CCc1ccc(Oc2nccc(-c3c(-c4ccc(F)cc4)ncn3C3CCNCC3)n2)cc1` [SB-242719], the potency estimated from few doses in the test on CSNK1D (setting [1]) is 419 nM; in the test with CSNK1E (setting [1]) it was 760 nM; in the test with MAP2K2, 2280 nM; with MAPK11 (setting [1]) it was 779 nM; in the test on MAPK14 (setting [1]) it was 24.4 nM; in the test on MAPKAPK2 (setting [1]), 13.3 nM. The potency estimated from few doses in the test on RAB6A;RAB6B was 1360 nM.

`Nc1ncnc2[nH]c(-c3ccccc3)nc12` [AH5015_KCGS]: the potency estimated from few doses in the test on CLK4 (CATDS: 0.40901388179724202) was 1090 nM; with CSNK2A2 it was 2320 nM; with PDXK (CATDS: 0.33190254365372501) it was 1610 nM.
